Assay [1] can be described thus: NCI Yeast Anticancer Drug Screen. Data for the rad50 strain (AID 155).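 Also: 0% = growth of vehicle-only cultures of the same strain.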 Conditions: S. cerevisiae rad50 strain growth inhibition, active compounds read high. The method, boiled down: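 A DNA repair-deficient yeast mutant serves as the test organism; compound-induced growth inhibition is calculated against vehicle-treated cells.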
A short description of assay [2]: NCI Yeast Anticancer Drug Screen. Data for the mec2-1 strain (AID 157). The settings on record: S. cerevisiae mec2-1 strain, active compounds read high. A digest of the protocol:
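Compounds were applied to mec2-1 yeast cells. Their growth was then compared with that of vehicle-treated cultures to give growth inhibition.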

A short description of assay [3]: NCI Yeast Anticancer Drug Screen. Data for the sgs1 mgt1 strain (AID 161).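 Also: 0% = growth of cultures given vehicle only.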 The settings on record: S. cerevisiae sgs1 mgt1 strain, active compounds read high. A digest of the protocol: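 Compounds are added to genetically altered yeast, and growth is compared with cultures given vehicle alone to give percent inhibition.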
Assay [4] can be described thus: NCI Yeast Anticancer Drug Screen. Data for the cln2 rad14 strain (AID 165).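 Also: 0% = growth equal to vehicle treated cultures.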 The settings on record: S. cerevisiae cln2 rad14 strain, active compounds read high. A digest of the protocol:
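Strain: cln2 rad14 yeast, altered in cell cycle control and DNA damage repair. Read-out: growth inhibition vs vehicle.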

Assay [5] is described as follows: NCI Yeast Anticancer Drug Screen. Data for the bub3 strain (AID 167). Conditions: S. cerevisiae bub3 mutant strain, active compounds read high. A digest of the protocol:
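Inhibition values come from growth of compound-treated mutant yeast normalised to vehicle-treated controls.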

A short description of assay [6]: NCI Yeast Anticancer Drug Screen. Data for the mlh1 rad18 strain (AID 175). Conditions: S. cerevisiae mlh1 rad18 strain growth inhibition, active compounds read high. The method, boiled down: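 A repair-deficient yeast strain is exposed to test compound, and growth is scored relative to vehicle-treated controls.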
Where [7] appears, read: at 5.0 µM (retest, dose inferred, filed as 0.5).
Where [8] appears, read: at 50.0 µM (retest, dose inferred, filed as 5.0).

The panel holds about 79,000 compounds, 15% with a hit somewhere; the sample as a whole holds those more often. A number with no mark means an inactive call. Calls of active or inactive are those of the source. Rule as the data show it: active = growth inhibition above about 70%; inactive = the rest.

On to `CCOC(=O)N1CCN(CCCCCCOc2ccc(C(C)(C)C)cc2)CC1`, for which the growth inhibition in assay [1] (setting [7]) was 3%; in assay [1] (setting [8]), 82% (active); in assay [1] (at 50.0 µM), 93.5% (active); in assay [2] (setting [7]) it was 28%; in assay [2] (setting [8]), 87% (active); in assay [2] (at 50.0 µM) it was 96% (active). For the same molecule, the growth inhibition in assay [3] (setting [7]) is 31%; in assay [3] (setting [8]), 97% (active); in assay [3] (at 50.0 µM), 98.1% (active); in assay [4] (setting [7]) it was 12%; in assay [4] (setting [8]), 61%; in assay [4] (at 50.0 µM), 94.5% (active). The growth inhibition in assay [5] (setting [7]) was 7%; in assay [5] (setting [8]), 76% (active); in assay [5] (at 50.0 µM), 96.7% (active); in assay [6] (setting [7]), 38%; in assay [6] (setting [8]), 97% (active); in assay [6] (at 50.0 µM), 98.6% (active).
On to `COC(=O)C(=O)C(C(=O)Nc1cccc(C)c1C)C1Sc2ccccc2NC1=O` (configuration not stated), for which the growth inhibition in assay [1] (setting [7]) was 99% (active); in assay [1] (setting [8]) it was 99% (active); in assay [1] (at 50.0 µM), 51.1%; in assay [2] (setting [7]), 88% (active); in assay [2] (setting [8]) it was 88% (active); in assay [2] (at 50.0 µM) it was 70.2% (active). Also, the growth inhibition in assay [3] (setting [7]) is 99% (active); in assay [3] (setting [8]), 99% (active); in assay [3] (at 50.0 µM) it was 69.5%; in assay [4] (setting [7]) it was 95% (active); in assay [4] (setting [8]) it was 95% (active); in assay [4] (at 50.0 µM) it was 52.8%. For the same molecule, the growth inhibition is 65% in assay [5] (setting [7]); 65% in assay [5] (setting [8]); 81.7% (active) in assay [5] (at 50.0 µM); 92% (active) in assay [6] (setting [7]); 92% (active) in assay [6] (setting [8]); 81.5% (active) in assay [6] (at 50.0 µM).
In the case of `CC(C)=CCC/C(C)=C/COC(=O)Nc1ccccc1`, the growth inhibition in assay [1] (setting [7]) is -7%; in assay [1] (setting [8]), -5%; in assay [1] (at 50.0 µM), 15.7%; in assay [2] (setting [7]), -13%; in assay [2] (setting [8]), -7%; in assay [2] (at 50.0 µM), 18.7%. Moreover, the growth inhibition in assay [3] (setting [7]) was -2%; in assay [3] (setting [8]) it was 17%; in assay [3] (at 50.0 µM) it was 62.3%; in assay [4] (setting [7]), -40%; in assay [4] (setting [8]), -5%; in assay [4] (at 50.0 µM), 61%. Besides, the growth inhibition in assay [5] (setting [7]) was -2%; in assay [5] (setting [8]), -1%; in assay [5] (at 50.0 µM), 52.8%; in assay [6] (setting [7]) it was -13%; in assay [6] (setting [8]), -11%; in assay [6] (at 50.0 µM) it was 10.9%.
For `O=C(CCn1[nH]c(=O)c(Cl)c(Cl)c1=O)NNc1ccc([N+](=O)[O-])cc1[N+](=O)[O-]`, the growth inhibition in assay [1] (setting [7]) was 4%; in assay [1] (setting [8]), 36%; in assay [1] (at 50.0 µM), 35.8%; in assay [2] (setting [7]), -7%; in assay [2] (setting [8]), 2%; in assay [2] (at 50.0 µM) it was -4.7%. The growth inhibition in assay [3] (setting [7]) is 1%; in assay [3] (setting [8]) it was 18%; in assay [3] (at 50.0 µM) it was -12.9%; in assay [4] (setting [7]), -2%; in assay [4] (setting [8]), 1%; in assay [4] (at 50.0 µM), -2.45%. For the same molecule, the growth inhibition is 1% in assay [5] (setting [7]); 19% in assay [5] (setting [8]); 26.2% in assay [5] (at 50.0 µM); 2% in assay [6] (setting [7]); 17% in assay [6] (setting [8]); 88.2% (active) in assay [6] (at 50.0 µM).
For the molecule `N#CC1C2CCC3(CC2CCN1C(=O)c1ccccc1)OCCO3` (configuration not stated), the growth inhibition was -1% in assay [1] (setting [7]); 59% in assay [1] (setting [8]); 32.5% in assay [1] (at 50.0 µM); -1% in assay [2] (setting [7]); 76% (active) in assay [2] (setting [8]); 72.2% (active) in assay [2] (at 50.0 µM). The growth inhibition in assay [3] (setting [7]) was -6%; in assay [3] (setting [8]) it was 60%; in assay [3] (at 50.0 µM), 43%; in assay [4] (setting [7]), -7%; in assay [4] (setting [8]), 78% (active); in assay [4] (at 50.0 µM), 71.8% (active). The growth inhibition is 12% in assay [5] (setting [7]); 82% (active) in assay [5] (setting [8]); 82.8% (active) in assay [5] (at 50.0 µM); -7% in assay [6] (setting [7]); 77% (active) in assay [6] (setting [8]); 60.9% in assay [6] (at 50.0 µM).
On to `CC(=O)C(C=O)C(C)=O.CC(=O)CC(C)=O.CC(=O)CC(C)=O.[Ru]`, for which the growth inhibition in assay [1] (setting [7]) is 4%; in assay [1] (setting [8]), 59%; in assay [1] (at 50.0 µM), 36.9%; in assay [2] (setting [7]), 60%; in assay [2] (setting [8]), 98% (active); in assay [2] (at 50.0 µM), 97.9% (active). Also, the growth inhibition is 16% in assay [3] (setting [7]); 61% in assay [3] (setting [8]); 50.5% in assay [3] (at 50.0 µM); 0% in assay [4] (setting [7]); 44% in assay [4] (setting [8]); 36% in assay [4] (at 50.0 µM). The growth inhibition in assay [5] (setting [7]) is -7%; in assay [5] (setting [8]), 33%; in assay [5] (at 50.0 µM), -1.3%; in assay [6] (setting [7]), 11%; in assay [6] (setting [8]), 66%; in assay [6] (at 50.0 µM), 52.8%.
For the molecule `CC(C)C1=CC23CCC4C(C)(C(=O)O)CCCC4(C)C2CC1C(C(=O)O)C3C(=O)O` (configuration not stated), the growth inhibition in assay [1] (setting [7]) was 80% (active); in assay [1] (setting [8]) it was 99% (active); in assay [1] (at 50.0 µM), 98.4% (active); in assay [2] (setting [7]), 89% (active); in assay [2] (setting [8]) it was 99% (active); in assay [2] (at 50.0 µM), 98.1% (active). The growth inhibition is 52% in assay [3] (setting [7]); 98% (active) in assay [3] (setting [8]); 94.9% (active) in assay [3] (at 50.0 µM); 86% (active) in assay [4] (setting [7]); 99% (active) in assay [4] (setting [8]); 98% (active) in assay [4] (at 50.0 µM). The growth inhibition in assay [5] (setting [7]) is 84% (active); in assay [5] (setting [8]) it was 99% (active); in assay [5] (at 50.0 µM), 97.6% (active); in assay [6] (setting [7]), 88% (active); in assay [6] (setting [8]) it was 98% (active); in assay [6] (at 50.0 µM), 96% (active).
In the case of `Oc1ccc(N=Nc2ccc(Cl)cc2)cc1O`, the growth inhibition is -30% in assay [1] (setting [7]); 98% (active) in assay [1] (setting [8]); 98.4% (active) in assay [1] (at 50.0 µM); -8% in assay [2] (setting [7]); 98% (active) in assay [2] (setting [8]); 98.3% (active) in assay [2] (at 50.0 µM). The growth inhibition in assay [3] (setting [7]) was 8%; in assay [3] (setting [8]) it was 98% (active); in assay [3] (at 50.0 µM), 98.5% (active); in assay [4] (setting [7]) it was -7%; in assay [4] (setting [8]) it was 97% (active); in assay [4] (at 50.0 µM), 97.7% (active). Moreover, the growth inhibition in assay [5] (setting [7]) was -35%; in assay [5] (setting [8]), 98% (active); in assay [5] (at 50.0 µM), 97.8% (active); in assay [6] (setting [7]), -7%; in assay [6] (setting [8]), 98% (active); in assay [6] (at 50.0 µM), 98.2% (active).
As for `O=C(CC(=O)Nc1cccc(Cl)c1)NNCC(=O)Nc1nnc(-c2ccccc2)s1`, the growth inhibition in assay [1] (setting [7]) was 8%; in assay [1] (setting [8]), 98% (active); in assay [1] (at 50.0 µM) it was 8.5%; in assay [2] (setting [7]), 6%; in assay [2] (setting [8]) it was 99% (active); in assay [2] (at 50.0 µM) it was 8.05%. Moreover, the growth inhibition in assay [3] (setting [7]) is 11%; in assay [3] (setting [8]), 99% (active); in assay [3] (at 50.0 µM), 0.65%; in assay [4] (setting [7]) it was 3%; in assay [4] (setting [8]) it was 98% (active); in assay [4] (at 50.0 µM) it was 51.1%. Further, the growth inhibition in assay [5] (setting [7]) was 7%; in assay [5] (setting [8]), 99% (active); in assay [5] (at 50.0 µM), -3.45%; in assay [6] (setting [7]), 3%; in assay [6] (setting [8]), 98% (active); in assay [6] (at 50.0 µM) it was 9.9%.

For the origin of these results see PubChem BioAssay (NCI).
